In the supplement of paper PMC11417369:
In all, about 25,000 sequences were measured (“ln(normalized median fluorescence intensity)”: median about 7.1, highest 2% from about 10 on). The entries come from a sample that favours the highest values as a whole.

The sequences below were run on PfSIP2 AP2 domain 1 (GST-tagged) (assay: gcPBM binding intensity (ln(normalized median fluorescence intensity)); higher = stronger DNA binding).
How it was run: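 The highest Masliner-normalised natural-log median intensity across replicate spots of either probe orientation is reported as binding intensity. GST-tagged P. falciparum DNA-binding domains expressed in E. coli were applied for 1 h to an Agilent 4 × 180k array of primer-extended double-stranded 36-bp intergenic genomic probes plus negative controls, and bound protein was detected with Alexa488 anti-GST antibody and scanned at 488 nm.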

Row | Sequence | gcPBM binding intensity (ln)
1 | TTTATAATTTATATCACACACATATATATATAGTAA [CACACA_site8] | 7.05
2 | TAATCATTTTAGCTTACACACAAAATTTTGTTATAA [CACACA_site2939] | 6.93
3 | CCCATGCATTTTTGCACACACATATATTTATAAATA [CACACA_site6785] | 8.16
4 | GTTCAATTATTTTTATGTACATATATTTTTTTCTTT [XGTACX_site2505] | 7.46
5 | AAAAAAAAAAAAAAAGTGCACTGAAAATATATTGAA [GTGCAC_site9395] | 10.9
6 | AGGTAGAAAAAAGACACACACATTATGTATATATAT [CACACA_site377] | 7.6
7 | ATCTATATCTATAATACACACATCATAAAATATGTA [CACACA_site7230] | 7.19
8 | ATATATTTGATAAGAGTGCACAAATACATACATACA [GTGCAC_site9704] | 10.6
9 | ATATATTGCACTTTTTGTACATAATGAAAAATTTTT [XGTACX_site8223] | 8.1
10 | AATAAAAATAATATAGTGCATAATATAAGGAAAAAA | 9.36
11 | ACATATGGCACATATGTACACACGTATAGATAATAT [CACACA_site2024] | 7.19
12 | TTTTTTATTAAATATATATAATAATAATAATTTGTA [CACACA_negctrl_site1719] | 6.88
13 | AATCAAAATTAATTAACACACAATTTTAATATTCTT [CACACA_site2063] | 6.79
14 | CATGCCGTTAAATTATGTACTTATTATTTTAATATG [XGTACX_site4209] | 7.03
15 | AAGGCAAGCACTTAAACATGCATATAATAATATCAT [TGCATGCA_site698] | 7.36
16 | CATATAAATAGACACACACACACATATAAATAAATA [CACACA_site7156] | 7.23
17 | TCTGTAAATACGTGCACACACAAATCACAAATGTGA [CACACA_site330] | 9.89
18 | CATTTTCATTTTAAGGTGCATTAATATTTATTTTAA [GTGCAC_site9437] | 10.4
19 | TATATATATGTGTTTACACACAATAATGAATTAAAA [CACACA_site4659] | 7.28
20 | ATATATATTATCATTGTGCACTTATTTATATACCTT | 10.5
21 | TTATTTATTTATTCATGTACGTGTATTTTTTAAAAA [XGTACX_site7915] | 7.28
22 | ATCGGTAATATTAACACACACATTTATATATATTTA [CACACA_site1084] | 7.2
23 | ATATTATAAAATAAAAGTACACAATTATATATATAT [XGTACX_site8812] | 8.6
24 | AAGGATTACAAAAAAAGTACAAATGGATTTTTTCCC [XGTACX_site8905] | 6.84

Row | Sequence | gcPBM binding intensity (ln)
25 | ATTATTATTATATATGCATGTAAAATATTAAAGTAC [TGCATGCA_site914] | 7.59
26 | TAAAATATTATAAAATGTACAAAACATATAAATATA [XGTACX_site5315] | 6.8
27 | TATTTTATCATTTGCACACGCACACCGACATAAAAA [CACACA_site4348] | 7.71
28 | ATCATTCCACTTTTCACACATATCTCTATTTCTATC [CACACA_site4723] | 7.37
29 | GAAATTTTTAATGTGGTGCACAGGAAATTTTTTCTT | 11
30 | ATACTATTATATATATGTACATATATATGATGCTCT [XGTACX_site1771] | 7.22
31 | AAAAAACACGCGCACACACACACACGCGCCCACATA [CACACA_site7106] | 7.16
32 | ATATATATAGAAATATGTACGAAAAAAATATCACAT [XGTACX_site746] | 7.63
33 | TATAAAAATAAGCACACACACAAATATAGATTTATT [CACACA_site6558] | 6.98
34 | TATATATATATATGTGGTACATAAAATTATTATTTT [XGTACX_site4554] | 9.55
35 | GGAATAGTCGGGTGCATACACACCTTAAATATAATA [CACACA_site1081] | 11.4
36 | GTCCTTCATCATATTTAACACACAGAGAAAAAGCGG [CACACA_site7979] | 7.68
37 | AAAAAAAAAAATATATTATTTTACTTGTTTATTTTA [CACACA_negctrl_site1447] | 6.68
38 | ACACATACACATTAGGTGCATATATTTCAATATTAC [GTGCAC_site9423] | 10.3
39 | AAAAAAAAAAAAAGCACACATATAAATATGAATAAA [CACACA_site1393] | 7.18
40 | AAATATATGTTATATGTGCACTTTTTTTTTTTTTTT [GTGCAC_site9667] | 10.4
41 | TTTTTTTTTAAGTTTGCACACATGGAAGACAAAAAT [CACACA_site2505] | 7.96
42 | AGTAGGCATATTGGTTGTACAAAAAAATTATGCACC [XGTACX_site8925] | 10.3
43 | AACATATATAAATACACACACATATATATATGAAAT [CACACA_site4312] | 7.05
44 | ATTTTATTTTATTAAGTGCAAAAAAAAAAAAAGAAA | 8.24
45 | TAATCATAACTTGATACGCACACGTTATATAAATAA [CACACA_site1579] | 7.02
46 | ATTTTCTTTCTATGCACACGCACGTATTTGCACCCA [CACACA_site3350] | 11.9
47 | TATTATATTTTTATTTGTACGTAAAATTAAGTTATG [XGTACX_site2405] | 7.14
